Reference: PubChem BioAssay AID1159580 (chemical genetic matrix, 2015)
Where “and” joins values, the source holds several entries; their conditions need not be identical. Equal entries are not always repeated. The whole screen tested about 5,500 compounds, of which about 2,000 (36%) were called active. Not shown: some 18% with an inconclusive outcome. Cut-off read from the data, not from the text of the source: active = normalized growth mostly below about 0.91 (no sharp cut-off); inconclusive = no clear call, values can overlap the other calls; inactive = mostly above about 0.92. Some of the results follow.

Assay: chemical genetic growth profiling, strain panel (AID 1159580);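 note: tested at 20 µM; growth read once vehicle control cultures reached saturation at 30 °C; 1 = growth at the plate median or of vehicle wells; lower values mean less growth of the strain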
Details: S. cerevisiae deletion strains, growth OD

Measured: normalized growth

CCOC(=O)C1C(C=C(C)C)C1(C)C (stereo unspecified)
inactive: locus YAL013W, strain DEP1, stronger effect = lower value 0.998 | locus YAL021C, strain ccr4, stronger effect = lower value 0.989 | locus YAL026C, strain drs2, stronger effect = lower value 1.01 | locus YAL030W, strain snc1, stronger effect = lower value 1 | locus YBL061C, strain skt5, stronger effect = lower value 1.01 | locus YBR009C, strain hhf1, stronger effect = lower value 0.998 | locus YBR021W, strain FUR4, stronger effect = lower value 0.979 | locus YBR023C, strain chs3, stronger effect = lower value 1 | locus YBR171W, strain sec66, stronger effect = lower value 1 | locus YBR229C, strain ROT2, stronger effect = lower value 1 | locus YBR231C, strain swc5, stronger effect = lower value 0.995 | locus YBR279W, strain paf1, stronger effect = lower value 1 | locus YCL011C, strain gbp2, stronger effect = lower value 0.992 | locus YCL016C, strain dcc1, stronger effect = lower value 1.01 | locus YCL029C, strain bik1, stronger effect = lower value 1.02 | locus YCL061C, strain MRC1, stronger effect = lower value 0.996 | locus YCL069W, strain vba3, stronger effect = lower value 1 | locus YCR088W, strain abp1, stronger effect = lower value 1 | locus YDL005C, strain med2, stronger effect = lower value 0.991 | locus YDL035C, strain GPR1, stronger effect = lower value 1.01 | locus YDL040C, strain nat1, stronger effect = lower value 1.02 | locus YDL074C, strain BRE1, stronger effect = lower value 1.03 | locus YDL101C, strain DUN1, stronger effect = lower value 1 | locus YDL185W, strain tfp1, stronger effect = lower value 1.02 | locus YDL192W, strain arf1, stronger effect = lower value 1 | locus YDR001C, strain nth1, stronger effect = lower value 1 | locus YDR069C, strain doa4, stronger effect = lower value 1 | locus YDR101C, strain arx1, stronger effect = lower value 1.01 | locus YDR137W, strain rgp1, stronger effect = lower value 1.01 | locus YDR159W, strain sac3, stronger effect = lower value 0.939 | locus YDR162C, strain NBP2, stronger effect = lower value 1.01 | locus YDR195W, strain ref2 0.99 | locus YDR297W, strain sur2, stronger effect = lower value 0.991 | locus YDR318W, strain mcm21, stronger effect = lower value 1.01 | locus YDR334W, strain swr1, stronger effect = lower value 1.01 | locus YDR335W, strain msn5, stronger effect = lower value 1 | locus YDR388W, stronger effect = lower value 1.01 | locus YDR392W, strain spt3, stronger effect = lower value 0.876 | locus YDR502C, strain sam2, stronger effect = lower value 1.01 | locus YEL003W, strain gim4, stronger effect = lower value 1.02 | locus YEL037C, strain rad23, stronger effect = lower value 1 | locus YEL061C, strain CIN8 (second series), stronger effect = lower value 1.01 | locus YEL061C, strain CIN8, stronger effect = lower value 1 | locus YER015W, strain faa2, stronger effect = lower value 1 | locus YER016W, strain bim1, stronger effect = lower value 0.978 | locus YER110C, stronger effect = lower value 1.02 | locus YER111C, strain swi4, stronger effect = lower value 0.997 | locus YER155C, strain BEM2 (second series), stronger effect = lower value 0.981 | locus YER155C, strain BEM2, stronger effect = lower value 1 | locus YER167W, strain BCK2, stronger effect = lower value 0.998 | locus YFR010W, strain ubp6, stronger effect = lower value 1 | locus YGL078C, strain dbp3, stronger effect = lower value 1 | locus YGL086W, strain mad1, stronger effect = lower value 1.01 | locus YGL167C, strain pmr1, stronger effect = lower value 1 | locus YGL173C, strain kem1, stronger effect = lower value 1 | locus YGL227W, strain vid30, stronger effect = lower value 1 | locus YGL240W, strain doc1, stronger effect = lower value 0.97 | locus YGL248W, strain PDE1, stronger effect = lower value 1.01 | locus YGL253W, strain hxk2, stronger effect = lower value 1.02 | locus YGR078C, strain PAC10, stronger effect = lower value 1.01 | locus YGR135W, strain pre9, stronger effect = lower value 0.993 | locus YGR252W, strain gcn5, stronger effect = lower value 0.982 | locus YHR013C, strain ard1, stronger effect = lower value 1 | locus YHR027C, strain rpn1, stronger effect = lower value 1 | locus YHR030C, strain SLT2, stronger effect = lower value 1 and 1.04 | locus YHR079C, strain IRE1 (second series), stronger effect = lower value 1 | locus YHR079C, strain IRE1, stronger effect = lower value 1.04 | locus YHR094C, strain hxt1, stronger effect = lower value 1.01 | locus YHR129C, strain ARP1, stronger effect = lower value 1 | locus YHR142W, strain chs7, stronger effect = lower value 1.01 | locus YHR200W, strain rpn10, stronger effect = lower value 1.02 | locus YIL066C, strain RNR3, stronger effect = lower value 0.996 | locus YIL073C, strain SPO22, stronger effect = lower value 1.06 | locus YIL125W, strain kgd1, stronger effect = lower value 1.01 | locus YIR030C, strain dcg1, stronger effect = lower value 1.01 | locus YJL092W, strain hpr5, stronger effect = lower value 1 | locus YJL095W, strain BCK1 (second series), stronger effect = lower value 1.02 | locus YJL095W, strain BCK1, stronger effect = lower value 1 and 1.02 | locus YJL115W, strain asf1, stronger effect = lower value 0.999 | locus YJL129C, strain trk1, stronger effect = lower value 0.984 | locus YJL134W, strain LCB3, stronger effect = lower value 1 | locus YJL154C, strain vps35, stronger effect = lower value 1 | locus YJL164C, strain tpk1, stronger effect = lower value 0.989 | locus YJL166W, strain qcr8, stronger effect = lower value 0.996 | locus YJL168C, strain set2, stronger effect = lower value 1.01 | locus YJL187C, strain SWE1 (second series), stronger effect = lower value 1 | locus YJR043C, strain POL32, stronger effect = lower value 0.988 | locus YJR066W, strain TOR1, stronger effect = lower value 0.991 | locus YKL009W, strain mrt4, stronger effect = lower value 1.06 | locus YKL068W, stronger effect = lower value 1.01 | locus YKL085W, strain MDH1 (second series), stronger effect = lower value 1.01 | locus YKL085W, strain MDH1, stronger effect = lower value 1.01 | locus YKL160W, strain elf1, stronger effect = lower value 1.01 | locus YKL190W, strain CNB1, stronger effect = lower value 0.983 | locus YKR001C, strain vps1, stronger effect = lower value 1.04 | locus YKR026C, strain gcn3, stronger effect = lower value 1 | locus YKR091W, strain srl3, stronger effect = lower value 0.997 | locus YLL001W, strain dnm1, stronger effect = lower value 0.978 | locus YLL026W, stronger effect = lower value 1.01 | locus YLL041C, strain sdh2, stronger effect = lower value 1.01 | locus YLR027C, strain aat2, stronger effect = lower value 0.982 | locus YLR039C, strain RIC1, stronger effect = lower value 1.01 | locus YLR058C, strain SHM2, stronger effect = lower value 1 | locus YLR102C, strain apc9, stronger effect = lower value 1.01 | locus YLR113W, strain HOG1, stronger effect = lower value 1.04 | locus YLR221C, strain rsa3, stronger effect = lower value 1.01 | locus YLR258W, strain gsy2, stronger effect = lower value 1.01 | locus YLR262C, strain YPT6 (second series), stronger effect = lower value 1.01 | locus YLR262C, strain YPT6, stronger effect = lower value 1.02 | locus YLR268W, strain sec22, stronger effect = lower value 1.03 | locus YLR320W, strain mms22, stronger effect = lower value 0.976 | locus YLR330W, strain CHS5, stronger effect = lower value 1.03 | locus YLR342W, strain FKS1 (second series), stronger effect = lower value 0.98 | locus YLR342W, strain FKS1, stronger effect = lower value 1 | locus YLR357W, strain rsc2, stronger effect = lower value 0.925 | locus YLR370C, strain arc18, stronger effect = lower value 1.02 | locus YLR371W, strain rom2, stronger effect = lower value 1.01 | locus YLR384C, strain iki3, stronger effect = lower value 0.995 | locus YLR418C, strain cdc73, stronger effect = lower value 1.02 | locus YML016C, strain PPZ1, stronger effect = lower value 1.01 | locus YML032C, strain rad52, stronger effect = lower value 1 | locus YML120C, strain ndi1, stronger effect = lower value 0.994 | locus YML124C, strain tub3, stronger effect = lower value 1 | locus YMR058W, strain fet3, stronger effect = lower value 1 | locus YMR078C, strain ctf18, stronger effect = lower value 1 | locus YMR125W, strain sto1, stronger effect = lower value 0.983 | locus YMR129W, stronger effect = lower value 1 | locus YMR205C, strain PFK2, stronger effect = lower value 0.995 | locus YMR223W, strain ubp8, stronger effect = lower value 0.992 | locus YMR231W, strain pep5, stronger effect = lower value 0.999 | locus YMR307W, strain GAS1, stronger effect = lower value 1.02 | locus YNL067W, strain RPL9B, stronger effect = lower value 1 | locus YNL071W, strain lat1, stronger effect = lower value 1.01 | locus YNL183C, strain NPR1, stronger effect = lower value 0.981 | locus YNL209W, strain ssb2, stronger effect = lower value 0.99 | locus YNL233W, strain BNI4, stronger effect = lower value 1 | locus YNL248C, strain rpa49, stronger effect = lower value 0.95 | locus YNL250W, strain rad50, stronger effect = lower value 1.02 | locus YNL271C, strain bni1, stronger effect = lower value 1.02 | locus YNL298W, strain CLA4, stronger effect = lower value 1.01 | locus YNL307C, strain MCK1, stronger effect = lower value 1.02 | locus YNL322C, strain KRE1 (second series), stronger effect = lower value 0.969 | locus YNR049C, strain mso1, stronger effect = lower value 1 | locus YNR052C, strain pop2, stronger effect = lower value 1.01 | locus YOL012C, strain htz1 0.867 | locus YOL147C, strain pex11, stronger effect = lower value 1.01 | locus YOR001W, strain rrp6, stronger effect = lower value 0.981 | locus YOR061W, strain CKA2, stronger effect = lower value 1 | locus YOR069W, strain VPS5, stronger effect = lower value 1 | locus YOR070C, strain gyp1, stronger effect = lower value 0.996 | locus YOR080W, strain dia2, stronger effect = lower value 0.991 | locus YOR083W, strain WHI5, stronger effect = lower value 0.937 | locus YOR106W, strain vam3, stronger effect = lower value 1 | locus YOR136W, strain idh2, stronger effect = lower value 1.02 | locus YOR144C, strain elg1, stronger effect = lower value 1.01 | locus YOR184W, strain ser1, stronger effect = lower value 1.01 | locus YOR231W, strain MKK1, stronger effect = lower value 1.03 | locus YOR265W, strain rbl2, stronger effect = lower value 1.01 | locus YOR270C, strain vph1, stronger effect = lower value 1.03 | locus YOR290C, strain snf2, stronger effect = lower value 1.01 | locus YOR316C, strain cot1, stronger effect = lower value 1.01 | locus YPL051W, strain arl3, stronger effect = lower value 1 | locus YPL078C, strain atp4, stronger effect = lower value 0.991 | locus YPL106C, strain sse1, stronger effect = lower value 0.963 | locus YPL240C, strain hsp82, stronger effect = lower value 0.998 | locus YPL256C, strain CLN2, stronger effect = lower value 1.02 | locus YPR119W, strain clb2, stronger effect = lower value 1.01 | locus YPR141C, strain kar3, stronger effect = lower value 1.01 | locus YPR163C, strain tif3, stronger effect = lower value 1.01 | locus YPR167C, strain met16, stronger effect = lower value 1.03 | strain wtn01, stronger effect = lower value 1.02
